Experimental data taken from PubChem BioAssay (EPA / NIEHS).
Results filed as inconclusive are left out. The source made the active and inactive calls. The calls were made as follows: active = hit-call score of the fitted dose curve at least 0.9, where 1 is the maximum; inconclusive = response in the unintended direction; inactive = score below 0.9.

Key:
[1] = TOX21_p53_BLA_p2_viability: Viability Assessment in the Tox21 HCT-116 p53 Agonism Beta-lactamase Assay, Phase 2 (AID 2283591);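 also: compound exposure lasted 16 h at 37 °C; actives lower the ATP signal meaning cytotoxicity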
Method in brief: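 HCT-116 p53-bla cells (4000/well) rested 5 h at 37C, then received compounds in DMSO (217-fold dilution) for 16 h at 37C, 5% CO2. After the CCF4 read, CellTiter-Glo was added; ATP luminescence was read after 30 min at room temperature.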

[2] = target: Cellular tumor antigen p53 (Homo sapiens) (UniProt P04637); assay: TOX21_p53_BLA_p2_ratio: Tox21 HCT-116 p53 Agonism Beta-lactamase Assay, Ratio, Phase 2 (AID 2283592)
Chain of Cellular tumor antigen p53 (Homo sapiens) (P04637 whole entry, looked up): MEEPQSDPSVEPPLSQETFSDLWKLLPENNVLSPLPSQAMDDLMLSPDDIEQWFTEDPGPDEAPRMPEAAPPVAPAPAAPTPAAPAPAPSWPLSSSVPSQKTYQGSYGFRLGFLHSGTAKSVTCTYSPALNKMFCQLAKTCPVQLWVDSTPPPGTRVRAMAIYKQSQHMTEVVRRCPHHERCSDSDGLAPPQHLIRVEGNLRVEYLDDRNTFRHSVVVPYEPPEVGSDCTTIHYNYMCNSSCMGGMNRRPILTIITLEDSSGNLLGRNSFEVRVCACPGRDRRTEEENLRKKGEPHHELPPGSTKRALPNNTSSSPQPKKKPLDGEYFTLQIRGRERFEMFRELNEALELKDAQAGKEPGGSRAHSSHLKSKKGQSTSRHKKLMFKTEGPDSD
Method in brief: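 DMSO-normalized, positive-direction endpoint derived from the 460 nm/530 nm FRET ratio in HCT116 p53 beta-lactamase reporter cells exposed 16 h at 37C and loaded with CCF4-AM for 2 h.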

[3] = TOX21_p53_BLA_p3_viability: Viability Assessment in the Tox21 HCT-116 p53 Agonism Beta-lactamase Assay, Phase 3 (AID 2283593);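 also: cells exposed to compound for 16 h before reading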
Method in brief: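 HCT-116 cells (4000/well) rested 5 h at 37C, then got DMSO compounds by pin tool (217-fold dilution) for 16 h at 37C, 5% CO2. After the bla read, CellTiter-Glo was added and luminescence read at 30 min, room temperature.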

[4] = target: Cellular tumor antigen p53 (Homo sapiens) (UniProt P04637); assay: TOX21_p53_BLA_p3_ratio: Tox21 HCT-116 p53 Agonism Beta-lactamase Assay, Ratio, Phase 3 (AID 2283596)
Method in brief: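 Cells were seeded at 4000/well, rested 5 h at 37C, then dosed with DMSO compound solutions (217-fold dilution) for 16 h. CCF4-AM substrate was loaded for 2 h at room temperature, and the 460/530 nm emission ratio was fitted for gain of signal versus DMSO.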

[5] = target: Cellular tumor antigen p53 (Homo sapiens) (UniProt P04637); assay: TOX21_p53_BLA_p5_ratio: Tox21 HCT-116 p53 Agonism Beta-lactamase Assay, Ratio, Phase 5 (AID 2283599)
Method in brief: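 HCT-116 cells carrying a p53-inducible beta-lactamase reporter were seeded at 4000 cells/well and dosed after 5 h with compound in DMSO (217-fold dilution). After 16 h at 37C, CCF4-AM substrate was added for 2 h, and the 460/530 nm emission ratio was scored as gain-of-signal versus DMSO.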

[6] = TOX21_p53_BLA_p5_viability: Viability Assessment in the Tox21 HCT-116 p53 Agonism Beta-lactamase Assay, Phase 5 (AID 2283600)
Method in brief: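 Here cell health was gauged by ATP levels in wells holding 4000 cells, each treated 16 h with DMSO-delivered compounds at 217-fold dilution; reduced luminescence marked toxicity.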

[7] = target: Cellular tumor antigen p53 (Homo sapiens) (UniProt P04637); assay: TOX21_p53_BLA_p4_ratio: Tox21 HCT-116 p53 Agonism Beta-lactamase Assay, Ratio, Phase 4 (AID 2283601)
Method in brief: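 HCT116 cells carrying an inducible beta-lactamase reporter were plated at 4000 cells/well, rested 5 h, then exposed to compounds in DMSO (217-fold dilution) for 16 h at 37C. CCF4-AM substrate was loaded 2 h at room temperature; 460/530 nm emission ratio scored gain-of-signal versus DMSO.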

Measured: AC50

CN1C(C(=O)Nc2ccccn2)=C(O)c2ccccc2S1(=O)=O
inactive: all assays above

N[C@H](C(=O)O)[C@@H]1CC(Cl)=NO1
active: [1] 15.8 µM | [2] 5.51 µM | [3] 9.5 µM | [4] 5.91 µM | [5] 5.35 µM | [6] 11.4 µM | [7] 5.46 µM

CC(C)c1nc(N(C)S(C)(=O)=O)nc(-c2ccc(F)cc2)c1/C=C/C(O)CC(O)CC(=O)O (stereo not given)
inactive: all assays above

O=C(O)c1cccc(C(=O)O)c1C(=O)O
inactive: all assays above

NC[C@@H]1CC[C@@H](N)[C@@H](O[C@H]2[C@H](O)[C@@H](O[C@H]3O[C@H](CO)[C@@H](O)[C@H](N)[C@H]3O)[C@H](N)C[C@@H]2N)O1
inactive: all assays above

COC(=O)[C@@H](N)CS
inactive: all assays above

CC(C)C[P+](C)(CC(C)C)CC(C)C
inactive: all assays above

C=CC(C)(O)CC/C=C(\C)CCC=C(C)C (stereo not given)
inactive: all assays above

O=[N+]([O-])c1cc(C2CCCCC2)c(O)c([N+](=O)[O-])c1
active: [2] 1.77 µM | [4] 0.902 µM
inactive: all other assays above

COc1c(C)c2c(c(O)c1C/C=C(\C)CCC(=O)O)C(=O)OC2
inactive: [1] | [3] | [6]
active: [2] 0.0608 µM | [4] 0.102 µM | [5] 0.127 µM | [7] 0.091 µM

NCCS(=O)(=O)O
inactive: all assays above

C=CC(=O)OCCOc1ccccc1
inactive: all assays above

O=c1[nH]c(=O)n([C@H]2C[C@H](O)[C@@H](CO)O2)cc1I
inactive: all assays above

CC1CN(c2ccccc2)NC1=O (stereo not given)
inactive: all assays above

O=C(c1ccc(O)cc1)c1ccc(Cl)cc1
active: [2] 70.5 µM | [4] 80 µM | [5] 74.9 µM | [7] 86.9 µM
inactive: [1] | [3] | [6]
